Laboratory results: PubChem BioAssay (NCI)
About 83,000 compounds went through this panel and 20% of them were active in at least one assay; those are over-represented in the sample as a whole.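 Interpretation: 100, growth as untreated; towards 0, rising growth inhibition; 0, no net growth; 0 to -100, cell death. Compounds scoring below 10 were considered active.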 A number with no mark means an inactive call. Calls of active or inactive are those of the source.

Tested on: NCI-H23 lung
Experiment: NCI-60 one-dose screen, 48 h (100 = growth as untreated, 0 = no growth, -100 = all killed)
Settings: 10 µM unless noted

| SMILES | growth |
| --- | --- |
| NC(=S)N/N=C/C(=O)O | 99.3% |
| CS(=O)(=O)c1ccc(-c2[nH]c3ccc(F)cc3c2/C=N/NC(N)=S)cc1 | 38.1% |
| O=[N+]([O-])c1ccc(-c2cc3c(Nc4ccc(Cl)c(C(F)(F)F)c4)ncnc3s2)cc1 | -6.97% (active) |
| COC(=O)c1ccc(CSc2nnc(-c3ccncc3)o2)cc1 | 105% |
| NS(=O)(=O)Oc1ccc(NC(=O)C23CC4CC(CC(C4)C2)C3)cc1Cl | 101% |
| O=C1N(c2ccccc2)C(=S)N[C@]12[C@H](c1ccccc1)C1CCCN1[C@]21C(=O)NC2C=CC(Cl)=C[C@H]21 (stereo not given in full) | 96.2% |
| COc1ccc(-c2nc3ncccn3c2/C=C/C(=O)c2cc(OC)c(OC)c(OC)c2)cc1 | -19.6% (active) |
| N#C/C(=C\c1ccc(Br)cc1)n1nnc2cc(Cl)c(Cl)cc21 | 32.3% |
| O=S(=O)(Cc1ccccc1)c1nc2ccccc2s1 | 56.3% |
| COc1ccc(-c2nnc(-c3ccc4c(c3)nc(-c3ccccc3)n4C3CCCCC3)o2)cc1 | 62.5% |
| CN1CCC(=C2c3ccccc3C=Cc3ccccc32)CC1 | 83.7% |
| CNC(=O)NCC1OC(n2cnc3c(NC(=O)Nc4ccccc4)ncnc32)C2OC(C)(C)OC12 (stereo not given) | 87.3% |
| COc1ccc(-c2cncnc2N)cc1OC | 108% |
| O=[N+]([O-])c1ccccc1C(O)Cc1ccc2ccccc2n1 (stereo not given) | 95.7% |
| CCn1c(Sc2nnc(NC(C)=O)s2)nc2c1c(=O)n(C)c(=O)n2C | 82.2% |
